Reference: PubChem BioAssay (NCI)
Compounds without any hit were thinned out: in the full panel of roughly 79,000, 15% have a hit. Values without a mark were called inactive. Calls of active or inactive are those of the source. Cut-off read from the data, not from the text of the source: active = growth inhibition above about 70%; inactive = the rest.

Assay: NCI Yeast Anticancer Drug Screen. Data for the rad14 strain (AID 159);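 note: 0% = growth of vehicle-treated control cultures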
Conditions: S. cerevisiae rad14 strain growth inhibition, active compounds read high
Method: Growth inhibition of yeast strains with defined genetic alterations is measured as a screen for potential anti-cancer activity. Selected strains with alterations in DNA damage repair or cell cycle control were exposed to compounds and growth inhibition was measured relative to vehicle treated controls. The strain used in this assay is rad14

| Compound | growth inhibition (at 1.2 µM) | growth inhibition (at 3.7 µM) | growth inhibition (at 11.0 µM) | growth inhibition (at 33.0 µM) | growth inhibition (at 100.0 µM) |
| --- | --- | --- | --- | --- | --- |
| CNc1ccc(Cc2c[nH]c3ccccc23)cc1 | -21% | -19% | -18% | -5% | -3% |
| c1ccc(N2N=C3N(c4ccccc4)C2N3c2ccccc2)cc1 | -33% | -36% | -20% | 20% | 92% (active) |
| ClCCn1c(CCl)nc2ccc(Cl)cc21 | -8% | 0% | 10% | 70% (active) | 99% (active) |
| COc1cc(/C=C/c2sc3ccccc3[n+]2C)ccc1N(C)C | -4% | -7% | -2% | 88% (active) | 99% (active) |
| O=C1C(Cl)=C(Cl)C(Cl)(Cl)C(Cl)C1(Cl)Cl (stereo not given) | 17% | 25% | 44% | 99% (active) | 99% (active) |
| CC[C@@]1(OC(=O)CN(C)C)C(=O)OCc2c1cc1n(c2=O)Cc2cc3c(N)cccc3nc2-1 | 2% | 0% | 4% | 19% | 51% |
| O=[N+]([O-])c1c(/C=N/Nc2ccccc2)oc(-c2ccc3c(c2)OCO3)c1-c1ccc2c(c1)OCO2 | 0% | -2% | 2% | 20% | 91% (active) |
| CC1(C)C(C=O)=CCC1CC(N)=O (stereo not given) | -3% | -2% | -3% | 6% | 99% (active) |
